These results are taken from PubChem BioAssay (NCI).

Each structure is given as a SMILES string. This is part of a sample that, as a whole, favours compounds with a hit. Of some 83,000 tested, about 20% had one in any assay.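 Compound tested at a single concentration for 48 hours in 96-well plates; a percent growth value below 10 was scored as active.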 A number with no mark means an inactive call. Calls of active or inactive are those of the source.

The test system of this assay is CAKI-1 renal. As to the kind of experiment: NCI-60 one-dose screen, 48 h (100 = growth as untreated, 0 = no growth, -100 = all killed). The following applies: 10 µM unless noted.
On to `C[C@H]1[C@H](C)CC[C@]2(C(=O)NCC#CCN3CCN(C)CC3)CC[C@]3(C)C(=CC[C@@H]4[C@@]5(C)Cc6c([nH]c7ccccc67)C(C)(C)[C@@H]5CC[C@]43C)[C@H]12`, for which the growth was 91.9%.

For the molecule `N#Cc1c(NCc2ccccc2I)sc2c1CCCCC2`, the growth is 74.8%.

In the case of `CN1C(=O)NC(c2ccc3c(c2)OCO3)C=C1c1ccccc1` (stereo not drawn), the growth is 82.8%.

`COc1cc(/C=C\C(=O)O)ccc1OCc1ccccc1`: the growth is 99.4%.

Take `CCN(CC)c1ccc(/C=N/NC(=O)CSc2nc3ccccc3c(=O)n2Cc2ccc(S(N)(=O)=O)cc2)c(O)c1`: the growth is 31%.

Turning to `Cc1ccc(S(=O)(=O)NNC(=O)/C(=C\c2ccc(Cl)cc2)c2nc3ccccc3s2)cc1`, the growth is 83.8%.

Take `CCOC(=O)[C@@H]1CCCN(S(=O)(=O)c2ccc(S(=O)(=O)N(CC)CC)c(F)c2)C1`: the growth is 64.1%.

For the molecule `Cc1ccc(CNc2c3ccccc3nc3cc(NC(=O)CCN4CCCC4)ccc23)cc1`, the growth is 7.04% (active).

Turning to `COc1ccc(CC(C)=C(c2ccc(OCCN3CCCCCC3)cc2)c2ccc(OCCN3CCCCCC3)cc2)cc1`, the growth was -92.5% (active).

In the case of `CCCCNC(=O)Oc1ccc(/C(=C(\C)c2ccccc2)c2ccc(OCCN3CCCCC3)cc2)cc1`, the growth is 46.9%.

On to `Cn1c2ccccc2c2c3c(c4c5ccccc5n(C)c4c21)C(=O)OC3`, for which the growth was 82.6%.

In the case of `CNC(=O)c1cc(Cn2nc(C)c(NC(=O)Nc3ccc(Cl)c(C(F)(F)F)c3)c2C)ccn1`, the growth was 93.6%.

Turning to `O=C(Nc1ccc(NC(=O)c2cc(=O)[nH]c3ccccc23)cc1)Nc1cccc(Cl)c1`, the growth is 78.1%.
